These results are taken from ChEMBL document CHEMBL3433997, “St. Jude Leishmania screening dataset” (2016).

The target of this assay is Glucose transporter (Leishmania mexicana) (UniProt O61059). As to the kind of experiment: ST_JUDE_LEISH: Cytotoxicity at 2uM final concentration against transgenic Leishmania Mexicana promastigotes LmGT2 that are glucose transport deficient and complemented with the L. Mexicana glucose transporter 2. Activity is measured by DNA content using SYBR green in vitro. Format: functional.
For `COc1ccc(CNC2CCN(C)CC2)cc1-c1ccc(S(=O)(=O)NCCN2CCCC2)s1`, the inhibition (usually the change of the read-out against control, counted positive when it falls) is -2.9%.
Next, `CC(=O)Nc1ncc(C(=O)Nc2cccc(-c3ccc(-c4nc5cc(C(F)(F)F)ccc5[nH]4)s3)c2)s1`: 3.18%; `O=C(NCCCCN1CCC(c2nc3ccccc3s2)CC1)c1cc2ccccc2[nH]1`: -1.01%; `Cc1ccc(C)c(C2CCN(CCCCNC(=O)c3ccc(NC(=O)c4ccc(Cl)cc4)cc3)CC2)c1`: 0.05%.
Regarding `Cc1cc(N)nc2ccc(-c3ccc(CN)cc3)cc12`, the inhibition was 4.15%.
Next, `CCCCCCCNCCNc1cc(C)nc2ccccc12`: 2.79%; `CN(C)c1ccc(-c2ccc(C(=O)NC3CCN(Cc4ccc(C(C)(C)C)cc4)CC3)s2)cc1`: -2.12%.
To `CN1CCCN(Cc2ccc(-c3cccc(NC(=O)c4ccc(C#N)cc4)c3)cc2)CC1` belongs -1.1%; to `Oc1ccc(CN2CCC(NCc3cccc(C(F)(F)F)c3)CC2)cc1`, 13.7%; to `COCCCNC(=O)c1ccc(O)c(-c2cc(Cl)cc(Cl)c2)c1`, 1.9%.
Next, `O=C(NC1CCN(Cc2ccccc2)CC1)c1ccc(-c2nc3cc4ccccc4cc3[nH]2)s1`: 4.03%; `CCN1CCC(N(Cc2ccc(-c3ccc(C(F)(F)F)cc3)cc2)C(=O)Cn2c(CCc3cccc(F)c3F)cc(=O)c3ccccc32)CC1`: -2.06%; `CC(C)(C(=O)Nc1ccc(C2CCC(NCC3CC3)CC2)c(Cl)c1)c1ccc(C(F)(F)F)cc1` (stereo not given): -0.91%.
`O=C(Nc1ccc2c(c1)CN(Cc1ccc(N3CCCC3)o1)CCC2)c1cncs1`: the inhibition was -0.45%.
Next, `COc1ccccc1NC(=O)Nc1cccc(-c2cccc(-c3nc4cccc(C)c4[nH]3)c2)c1`: -1.31%; `CC(=O)N(C)C1CCN(Cc2ccc(-c3ccc(-c4nc5cc(F)ccc5[nH]4)s3)cc2)C1` (stereo not given): 6.2%.
Next, `Nc1ncc(Cc2cc(Cl)c(N)c3ncccc23)c(N)n1`: 2.91%.
Next, `CCc1cc(Br)c2c(c1)C(NCCCNc1cc(=O)c3ccccc3[nH]1)CCN2` (stereo not given): 5.63%; `CS(=O)(=O)c1ccc2c(c1)CCN(CCC1CCC(NC(=O)C(=Cc3cccc(C#N)c3)c3ccc(-c4ccccc4)cc3)CC1)CC2` (stereo not given): 1.15%; `Fc1ccc2c(NN=CC=Cc3ccccc3)ccnc2c1`: 11.3%.
As to `O=S(=O)(Nc1cccc(CCN2CCCCC2CCN2CCCC2)c1)c1ccc(Oc2ccccc2)cc1` (stereo not given), the inhibition was -1.81%.
To `Cc1c(F)cc(C(=O)NC2CC2)cc1-c1ccc2c(cnn2S(=O)(=O)c2ccc(F)c(F)c2)c1` belongs 5.54%; to `O=S(=O)(NCCN1CCCC1)c1ccc(-c2cccc(CNCc3ccccc3)c2)s1`, -2.89%.
Next, `COc1ccc2[nH]ccc(=NN=Cc3ccncc3)c2c1`: 3.39%.
To `CCN(CC)CCN1C(=O)c2oc3ccc(Cl)cc3c(=O)c2C1c1ccc(SC)cc1` (stereo not given) belongs 8.97%; to `C=CC[C@H](C[C@H](O)[C@H](Cc1ccccc1)NC(=O)c1ccc(-c2cccnn2)cc1)C(=O)NC1CCCCC1`, -1.31%.
With `Cc1cccc(CN2CCCN(Cc3ccc(C(=O)Nc4ccc(C)c(F)c4)cc3)CC2)c1`, the inhibition was 2.11%.
Regarding `CC(C)(C)Nc1cc(C2CC2)nc(-c2ccccn2)n1`, the inhibition came to 3.05%.
Next, `Cc1cccc2nc(-c3ccc(-c4cccc(CNCc5ccccc5)c4)cc3)[nH]c12`: 6.25%.
For `CCOc1cc(Cc2cnc(N)nc2N)cc(Br)c1OC`, the inhibition turned out to be 2.29%.
To `CC(=O)N/N=C/[C@H](CCc1ccccc1)NC(=O)[C@H](CC(C)C)NC(=O)c1cccc(OCCN2CCOCC2)c1` belongs 5.79%; to `COc1ccc(Cc2nc(/N=C(\N)Nc3ccccc3)ccc2OC)cc1`, -0.02%; to `CCOC(=O)c1cnc2c(OC)cc(OC)c(Cl)c2c1Nc1cccc(C)c1C`, -6.14%.
To `COc1ccc(NC(=O)Nc2cccc(-c3ccc(-c4nc5cc(C(F)(F)F)ccc5[nH]4)cc3)c2)cc1` belongs -2.91%; to `O=C(Cc1c[nH]cn1)Nc1cccc(-c2cccc(-c3nc4ccccc4[nH]3)c2)c1`, 7.58%.
Next, `O=S(=O)(Nc1cc2c(cc1O)CCNCC2)c1ccc(-c2ccc(Cl)cc2)cc1`: 2.34%.
For `Fc1cccc(COc2ccc(Nc3ncnc4cc(/C=C/[C@@H]5CCCN5)sc34)cc2Cl)c1`, the inhibition amounted to 1.52%.
For the compound `N=c1ccn(CC(=NO)c2ccc(Cl)c(Cl)c2)cc1`, the inhibition was determined as 0.32%.
Next, `O=C(Cn1c(CCc2cccc(F)c2F)nc(=O)c2ccccc21)N(CCN1CCCC1)Cc1ccc(-c2ccc(C(F)(F)F)cc2)cc1`: -4.3%.
To `CN1CCCC(CN2CCN(Cc3ccc(-c4cccc(-c5nc6ccccc6[nH]5)c4)cc3)CC2)C1` (stereo not given) belongs 3.47%.
